The results in this text go back to paper PMC5836133, “The intracellular immune receptor Rx1 regulates the DNA-binding activity of a Golden2-like transcription factor”.

Over roughly 16,000 sequences, “e-score” has its median near -0.044; the highest 2% begin near 0.38. For the sample, the highest values were picked, then their nearest neighbours and some sequences at random.

This assay addresses T1, GST-NbGlk1(82-244) (Nicotiana benthamiana).
T1 chain: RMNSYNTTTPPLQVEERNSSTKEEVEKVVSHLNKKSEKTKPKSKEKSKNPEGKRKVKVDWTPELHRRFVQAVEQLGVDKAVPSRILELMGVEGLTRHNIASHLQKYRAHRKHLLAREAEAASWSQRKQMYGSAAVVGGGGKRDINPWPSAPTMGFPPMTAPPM
Put plainly: protein-binding microarray; NbGlk1 is a Golden2-like transcription factor of Nicotiana benthamiana; high values mean tight binding. The note with it: protein: recombinant; tags: GST (pTH6838); dsDNA, one strand shown.
Regarding AGATATGA, the binding signal worked out at 0.318 ± 0.00331 E-score.
For ATACATAT the value was 0.204 ± 0.0258 E-score.
The figure for AAAATATG is 0.218 ± 0.038 E-score; for AATCGCAC it is 0.296 ± 0.0196 E-score; for ATTCGCGA it is 0.318 ± 0.058 E-score.
The figure for AGCGAATC is 0.4592 ± 0.00447 E-score.
On to CAAAAATC, for which the binding signal was 0.399 ± 0.00565 E-score.
Turning to ATACAATC, the binding signal is 0.274 ± 0.01 E-score.
The figure for ATCGGAAA is 0.25 ± 0.0729 E-score; for AACCAGAT it is 0.301 ± 0.00304 E-score; for ATCCAAAA it is 0.261 ± 0.0307 E-score.
The figure for AAATCGAG is 0.288 ± 0.0697 E-score.
In the case of AATCTTGC, the binding signal came out at 0.3479 ± 0.00119 E-score.
The figure for ATAATTTC is 0.227 ± 0.0306 E-score; for AATCTAAC it is 0.413 ± 0.0271 E-score; for AGAATCCC it is 0.433 ± 0.00879 E-score.
With ATAGATCC, the binding signal was found to be 0.21 ± 0.00109 E-score.
For ACAATCTG the value was 0.404 ± 0.0106 E-score.
For ACGTAATC the value was 0.4759 ± 0.00151 E-score; for ATGATTTG, 0.257 ± 0.0544 E-score; for ATATTAAG, 0.251 ± 0.0913 E-score.
For ATTTAGAA the value was 0.279 ± 0.0333 E-score; for ATTGCACC, 0.222 ± 0.00533 E-score.
As to AACAGATT, the binding signal came to 0.426 ± 0.00502 E-score.
For ATATCTGC the value was 0.438 ± 0.0129 E-score; for ATTATCTA, 0.201 ± 0.0162 E-score; for AAATCGTT, 0.248 ± 0.085 E-score.
As for ACCGTATC, the binding signal is 0.274 ± 0.0523 E-score.
The figure for ATTTCGCA is 0.279 ± 0.0966 E-score; for AGAATCGG it is 0.375 ± 0.00432 E-score.
For AATCTAGG the value was 0.4332 ± 0.00364 E-score; for AATCTCGA, 0.436 ± 0.00491 E-score; for AGAATCTC, 0.469 ± 0.0125 E-score.
For AAAGGATT the value was 0.372 ± 0.061 E-score; for AGATCCTA, 0.314 ± 0.00874 E-score; for AGGATATC, 0.469 ± 0.00696 E-score.
With AAGTAAAA, the binding signal came out at 0.21 ± 0.144 E-score.
The figure for ATAGTAAT is 0.315 ± 0.0567 E-score; for ATACGCGC it is 0.223 ± 0.0538 E-score.
AAATCATA: the binding signal came to 0.343 ± 0.0134 E-score.
For ACTGTAAA the value was 0.2014 ± 0.00123 E-score; for ATATATCA, 0.276 ± 0.0382 E-score; for AGATACTG, 0.33 ± 0.00398 E-score.
The figure for ATTGCGCG is 0.378 ± 0.00773 E-score; for CAAATACG it is 0.225 ± 0.0583 E-score; for AATCTACC it is 0.404 ± 0.00847 E-score.
For AAATTATA the value was 0.256 ± 0.00661 E-score; for ATCCAGAA, 0.288 ± 0.0705 E-score; for AAAGATTC, 0.401 ± 0.00855 E-score.
As for AAATCGGC, the binding signal turned out to be 0.302 ± 0.0126 E-score.
For AAAATATT the value was 0.3158 ± 0.000558 E-score; for ACGATTGC, 0.345 ± 0.0699 E-score.
The figure for AGATTTAA is 0.269 ± 0.0136 E-score; for AATAATAT it is 0.259 ± 0.0722 E-score.
The figure for ATAATCGC is 0.207 ± 0.0834 E-score; for ACCAAAGA it is 0.208 ± 0.134 E-score.
For ATGATCTC, the binding signal was found to be 0.237 ± 0.0252 E-score.
For ATTATTAA the value was 0.205 ± 0.0755 E-score; for CAATCAGA, 0.206 ± 0.101 E-score; for AATCCTAA, 0.395 ± 0.0218 E-score.
For AAATATTA the value was 0.313 ± 0.0186 E-score.
The figure for ATATCCTA is 0.416 ± 0.0447 E-score; for ATGGATAC it is 0.25 ± 0.0455 E-score.
AACGAAAT: the binding signal came out at 0.344 ± 0.0502 E-score.
For ATCTGCGC the value was 0.317 ± 0.0626 E-score; for ATAATCTA, 0.334 ± 0.0306 E-score; for AGCAAAAT, 0.241 ± 0.0294 E-score.
The figure for AAAATCAA is 0.334 ± 0.0377 E-score; for ATTCCGCA it is 0.238 ± 0.0649 E-score.
For ATCTCAAG the value was 0.256 ± 0.0583 E-score; for AGGATTAC, 0.449 ± 0.00837 E-score.
For the sequence AAATCTAG, the binding signal amounted to 0.452 ± 0.0158 E-score.
The figure for AGGAAAAT is 0.226 ± 0.0215 E-score; for CAAAGATA it is 0.225 ± 0.0785 E-score.
Turning to AGATTGCA, the binding signal was 0.4641 ± 0.00231 E-score.
The figure for ATCTGGGG is 0.27 ± 0.147 E-score.
Turning to ATCGCAGA, the binding signal was 0.23 ± 0.0112 E-score.
For AATCTTAT the value was 0.377 ± 0.038 E-score; for ACAGATCC, 0.234 ± 0.05 E-score.
For ATCTTCTC the value was 0.311 ± 0.013 E-score.
For AATCTCCG the value was 0.437 ± 0.00941 E-score.
For AATCGATG, the binding signal is 0.268 ± 0.0785 E-score.
For ATCCACAT the value was 0.256 ± 0.0906 E-score; for AATCCCGC, 0.335 ± 0.0716 E-score; for AATAAGAT, 0.3 ± 0.0136 E-score.
Take AATCCGGG: the binding signal was 0.368 ± 0.0574 E-score.
For ATTTCCAA the value was 0.36 ± 0.0335 E-score; for CAAGATAC, 0.263 ± 0.0221 E-score.
